Source: the supplement of paper PMC11732987, “Enantioselective OTUD7B fragment discovery through chemoproteomics screening and high-throughput optimisation” (Communications Chemistry, 2025)

Columns and labels:
Assay in all cases: log2 ratio of Biotin-Ahx-Ub-VS probe labelling (compound/DMSO); higher = less target engagement, active = hit call of the paper (q ≤ 0.05, log2 ratio ≤ -1)
Conditions in all cases: treatment time: 3 h
[1] = compound: CCC1N(CCc2sccc12)C(=O)CCl
How it was run: (§1)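 HEK293T lysate (495 µg per sample, in Tris/CHAPS/IGEPAL buffer with protease inhibitors) was exposed in triplicate to compound at 50 or 200 µM, or to DMSO, for 3 h, then to Biotin-Ahx-Ub-VS (0.5 µM final) for 1 h. The labelled DUBs were enriched on NeutrAvidin, digested with LysC and trypsin, and analysed by diaPASEF LC-MS/MS. Average base-two log ratios of compound over DMSO came from median-normalised label-free quantities by unpaired t-test. Only proteins with at least 2 unique peptides were used.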

[2] = compound: CN1c2ccccc2C(CS1(=O)=O)NC(=O)CCl
How it was run: as §1

[3] = compound: Cl.ClCC(=O)N1CCc2ncncc2C1
How it was run: as §1

[4] = compound: Cl.Cn1ncc2C(CCCc12)NC(=O)CCl
How it was run: as §1

[5] = compound: ClCC(=O)NC1CCOc2ccccc12
How it was run: as §1

[6] = compound: ClCC(=O)NC1CCCc2ccccc12
How it was run: (§2)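 In triplicate, 495 µg portions of HEK293T lysate in Tris/CHAPS/IGEPAL buffer with protease inhibitors received compound across a concentration series or vehicle for 3 h, followed by 1 h with 0.5 µM final Biotin-Ahx-Ub-VS. After NeutrAvidin enrichment and LysC/trypsin digestion, the labelled deubiquitinases were measured by diaPASEF LC-MS/MS and quantified label-free in Spectronaut with global-median normalisation. Each value is an average compound-to-vehicle ratio from an unpaired t-test, expressed as log2 and restricted to proteins having two or more unique peptides.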

[7] = compound: ClCC(=O)N[C@@H]1CCCc2ccccc12
How it was run: as §2

[8] = compound: ClCC(=O)N[C@H]1CCCc2ccccc12
How it was run: as §2

[9] = compound: CCC1N(CCc2cc(OC)c(Cl)cc12)C(=O)CCl
How it was run: as §1

[10] = compound: CCCC1N(CCc2cc(OC)c(OC)cc12)C(=O)CCl
How it was run: as §1

[11] = compound: CN(Cc1cccc(Br)c1)C(=O)CCl
How it was run: as §1

[12] = compound: CN(Cc1cccc(OCc2ccccc2C)c1)C(=O)CCl
How it was run: as §1

[13] = compound: CN(Cc1ccccc1)C(=O)CCl
How it was run: as §1

[14] = compound: COc1ccc(CN(C)C(=O)CCl)cc1
How it was run: as §1

[15] = compound: COc1cccc(CN(CCCc2ccccc2)C(=O)CCl)c1
How it was run: as §1

[16] = compound: ClCC(=O)N1CCc2cc(Cl)c(Cl)cc2C1
How it was run: as §1

[17] = compound: ClCC(=O)N1CCc2nc(ncc2C1)-c1ccccc1
How it was run: as §1

[18] = compound: ClCC(=O)N1CCc2nocc2C1
How it was run: as §1

[19] = compound: ClCC(=O)N1CCc2scc(Br)c2C1
How it was run: as §1

[20] = compound: ClCC(=O)NC(C1CCCC1)c1cccs1
How it was run: as §1

Measured: log2 ratio of Biotin-Ahx-Ub-VS probe labelling

UniProt Q8TE49
Sequence of UniProt Q8TE49 (Q8TE49 whole entry): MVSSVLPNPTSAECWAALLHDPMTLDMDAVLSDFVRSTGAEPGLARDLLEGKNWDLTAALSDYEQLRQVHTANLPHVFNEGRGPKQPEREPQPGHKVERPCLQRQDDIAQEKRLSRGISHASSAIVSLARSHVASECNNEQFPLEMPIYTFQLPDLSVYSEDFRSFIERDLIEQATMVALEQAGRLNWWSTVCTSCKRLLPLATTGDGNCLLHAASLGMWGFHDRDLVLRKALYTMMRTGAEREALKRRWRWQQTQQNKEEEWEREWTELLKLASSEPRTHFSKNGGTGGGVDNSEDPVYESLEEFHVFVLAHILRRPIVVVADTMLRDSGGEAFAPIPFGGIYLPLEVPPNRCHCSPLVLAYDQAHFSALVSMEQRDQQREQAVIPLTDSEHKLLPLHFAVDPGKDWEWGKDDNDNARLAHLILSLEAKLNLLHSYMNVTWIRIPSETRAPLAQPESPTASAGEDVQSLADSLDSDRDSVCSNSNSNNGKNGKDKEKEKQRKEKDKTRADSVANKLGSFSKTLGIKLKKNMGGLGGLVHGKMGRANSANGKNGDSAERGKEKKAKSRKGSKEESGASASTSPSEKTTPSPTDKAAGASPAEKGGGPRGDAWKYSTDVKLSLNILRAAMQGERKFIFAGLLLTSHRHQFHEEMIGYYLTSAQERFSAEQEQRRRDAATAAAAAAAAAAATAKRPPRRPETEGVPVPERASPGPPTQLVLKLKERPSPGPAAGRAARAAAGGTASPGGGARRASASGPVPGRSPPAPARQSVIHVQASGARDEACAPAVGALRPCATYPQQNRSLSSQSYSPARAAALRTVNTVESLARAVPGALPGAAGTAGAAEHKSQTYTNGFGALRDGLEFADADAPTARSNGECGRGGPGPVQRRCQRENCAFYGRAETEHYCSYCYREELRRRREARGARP
active: [2]; compound concentration: 50uM -1.25 | [2]; compound concentration: 200uM -2.71 | [3]; compound concentration: 200uM -1.55 | [4]; compound concentration: 50uM -2.22 | [4]; compound concentration: 200uM -2.78 | [5]; compound concentration: 200uM -1.23 | [6]; compound concentration: 0.78uM -1.71 | [6]; compound concentration: 1.56uM -1.79 | [6]; compound concentration: 3.13uM -1.77 | [6]; compound concentration: 6.25uM -1.34 | [6]; compound concentration: 12.5uM -1.27 | [6]; compound concentration: 25uM -2.03 | [6]; compound concentration: 50uM -2.39 | [6]; compound concentration: 100uM -2.75 | [6]; compound concentration: 200uM -3.99 | [7]; compound concentration: 6.25uM -1.72 | [7]; compound concentration: 50uM -1.33 | [7]; compound concentration: 200uM -1.69 | [8]; compound concentration: 1.56uM -1.6 | [8]; compound concentration: 3.13uM -1.78 | [8]; compound concentration: 6.25uM -1.41 | [8]; compound concentration: 25uM -2.19 | [8]; compound concentration: 50uM -2.93 | [8]; compound concentration: 100uM -3.39 | [8]; compound concentration: 200uM -3.55 | [9]; compound concentration: 200uM -1.15 | [16]; compound concentration: 200uM -1.89 | [17]; compound concentration: 200uM -1.52 | [18]; compound concentration: 200uM -2.04 | [19]; compound concentration: 200uM -1.81
inactive: [1]; compound concentration: 50uM -0.281 | [1]; compound concentration: 200uM -0.466 | [3]; compound concentration: 50uM -0.364 | [5]; compound concentration: 50uM -0.839 | [7]; compound concentration: 0.78uM -0.577 | [7]; compound concentration: 1.56uM -0.173 | [7]; compound concentration: 3.13uM -0.995 | [7]; compound concentration: 12.5uM -0.347 | [7]; compound concentration: 25uM -0.135 | [7]; compound concentration: 100uM -0.0704 | [8]; compound concentration: 0.78uM -1.04 | [8]; compound concentration: 12.5uM -0.835 | [9]; compound concentration: 50uM 0.126 | [10]; compound concentration: 50uM -0.481 | [10]; compound concentration: 200uM -1.23 | [11]; compound concentration: 50uM -0.52 | [11]; compound concentration: 200uM -0.96 | [12]; compound concentration: 50uM -0.844 | [12]; compound concentration: 200uM -1.04 | [13]; compound concentration: 50uM -0.139 | [13]; compound concentration: 200uM -0.82 | [14]; compound concentration: 50uM -0.245 | [14]; compound concentration: 200uM -0.895 | [15]; compound concentration: 50uM -0.508 | [15]; compound concentration: 200uM -0.562 | [16]; compound concentration: 50uM -0.0686 | [17]; compound concentration: 50uM -0.422 | [18]; compound concentration: 50uM -0.33 | [19]; compound concentration: 50uM -0.0558 | [20]; compound concentration: 50uM 0.0953 | [20]; compound concentration: 200uM -0.534

USP24 (UniProt Q9UPU5)
Sequence of UniProt Q9UPU5 (Q9UPU5 whole entry): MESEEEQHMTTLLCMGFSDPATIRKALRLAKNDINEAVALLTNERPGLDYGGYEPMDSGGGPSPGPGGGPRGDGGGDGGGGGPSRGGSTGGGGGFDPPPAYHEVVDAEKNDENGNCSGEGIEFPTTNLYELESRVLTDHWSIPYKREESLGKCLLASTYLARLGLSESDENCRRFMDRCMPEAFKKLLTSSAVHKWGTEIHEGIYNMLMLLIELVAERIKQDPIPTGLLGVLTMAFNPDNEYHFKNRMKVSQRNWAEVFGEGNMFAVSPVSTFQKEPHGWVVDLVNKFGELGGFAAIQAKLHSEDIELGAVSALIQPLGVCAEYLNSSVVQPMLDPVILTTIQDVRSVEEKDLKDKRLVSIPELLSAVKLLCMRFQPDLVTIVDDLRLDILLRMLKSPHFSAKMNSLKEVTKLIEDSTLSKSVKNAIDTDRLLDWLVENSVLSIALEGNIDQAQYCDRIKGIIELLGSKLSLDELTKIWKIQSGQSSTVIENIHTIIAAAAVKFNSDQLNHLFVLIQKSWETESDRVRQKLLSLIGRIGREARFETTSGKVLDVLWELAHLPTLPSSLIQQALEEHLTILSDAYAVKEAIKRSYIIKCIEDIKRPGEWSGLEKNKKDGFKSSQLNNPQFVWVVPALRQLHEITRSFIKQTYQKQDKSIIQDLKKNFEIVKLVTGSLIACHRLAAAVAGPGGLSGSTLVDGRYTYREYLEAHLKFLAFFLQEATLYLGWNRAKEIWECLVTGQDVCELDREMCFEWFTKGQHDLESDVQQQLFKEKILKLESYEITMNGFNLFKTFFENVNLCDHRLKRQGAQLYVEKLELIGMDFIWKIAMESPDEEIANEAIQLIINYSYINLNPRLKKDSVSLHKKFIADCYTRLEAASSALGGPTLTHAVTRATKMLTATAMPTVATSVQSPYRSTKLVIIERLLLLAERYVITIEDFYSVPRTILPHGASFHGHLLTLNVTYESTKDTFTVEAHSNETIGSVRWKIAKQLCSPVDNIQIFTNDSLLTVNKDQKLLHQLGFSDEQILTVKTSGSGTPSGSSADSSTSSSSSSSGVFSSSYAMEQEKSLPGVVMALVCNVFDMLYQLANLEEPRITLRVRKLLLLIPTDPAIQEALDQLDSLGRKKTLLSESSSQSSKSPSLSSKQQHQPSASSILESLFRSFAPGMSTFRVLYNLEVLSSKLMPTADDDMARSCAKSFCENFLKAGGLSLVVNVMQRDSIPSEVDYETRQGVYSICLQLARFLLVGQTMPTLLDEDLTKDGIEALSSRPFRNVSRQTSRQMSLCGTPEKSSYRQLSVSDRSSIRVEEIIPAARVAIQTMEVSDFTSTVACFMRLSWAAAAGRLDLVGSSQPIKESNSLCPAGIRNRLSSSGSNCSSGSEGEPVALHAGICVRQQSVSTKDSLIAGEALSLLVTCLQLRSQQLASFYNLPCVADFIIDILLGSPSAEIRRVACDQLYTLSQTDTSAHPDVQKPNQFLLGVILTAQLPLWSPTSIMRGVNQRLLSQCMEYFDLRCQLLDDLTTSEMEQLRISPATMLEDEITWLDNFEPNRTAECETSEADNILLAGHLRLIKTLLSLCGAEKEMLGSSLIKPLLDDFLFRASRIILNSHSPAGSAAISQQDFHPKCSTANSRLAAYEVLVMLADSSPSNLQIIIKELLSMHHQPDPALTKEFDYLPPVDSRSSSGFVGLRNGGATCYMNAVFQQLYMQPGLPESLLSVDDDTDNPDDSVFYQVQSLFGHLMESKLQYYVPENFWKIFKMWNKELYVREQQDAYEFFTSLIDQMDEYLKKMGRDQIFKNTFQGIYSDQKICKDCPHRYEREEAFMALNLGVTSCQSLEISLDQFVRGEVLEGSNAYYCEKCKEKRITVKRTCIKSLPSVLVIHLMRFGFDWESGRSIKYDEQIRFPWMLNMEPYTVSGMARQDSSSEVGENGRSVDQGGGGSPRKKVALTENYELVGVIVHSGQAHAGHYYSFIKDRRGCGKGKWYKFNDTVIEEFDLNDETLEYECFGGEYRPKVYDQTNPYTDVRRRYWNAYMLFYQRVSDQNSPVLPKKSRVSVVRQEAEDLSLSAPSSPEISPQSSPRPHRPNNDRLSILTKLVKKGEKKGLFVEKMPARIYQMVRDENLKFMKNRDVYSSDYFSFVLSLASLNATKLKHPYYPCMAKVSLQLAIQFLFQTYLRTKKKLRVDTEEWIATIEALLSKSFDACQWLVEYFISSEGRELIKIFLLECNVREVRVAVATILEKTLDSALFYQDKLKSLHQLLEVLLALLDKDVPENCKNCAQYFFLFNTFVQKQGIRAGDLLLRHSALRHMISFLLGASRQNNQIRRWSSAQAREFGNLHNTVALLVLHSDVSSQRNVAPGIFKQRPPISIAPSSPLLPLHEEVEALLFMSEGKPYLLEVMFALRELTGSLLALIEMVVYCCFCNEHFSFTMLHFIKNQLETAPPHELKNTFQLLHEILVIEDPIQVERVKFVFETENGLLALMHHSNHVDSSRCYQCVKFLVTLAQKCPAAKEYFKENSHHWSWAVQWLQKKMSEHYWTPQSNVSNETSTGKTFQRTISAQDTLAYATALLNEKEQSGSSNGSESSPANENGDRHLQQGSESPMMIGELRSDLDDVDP
inactive: [1]; compound concentration: 50uM -0.392 | [2]; compound concentration: 50uM -0.121 | [2]; compound concentration: 200uM -0.347 | [3]; compound concentration: 50uM 0.151 | [3]; compound concentration: 200uM -0.708 | [4]; compound concentration: 50uM 0.209 | [4]; compound concentration: 200uM -0.13 | [5]; compound concentration: 50uM 0.141 | [5]; compound concentration: 200uM -0.46 | [6]; compound concentration: 0.78uM -0.028 | [6]; compound concentration: 1.56uM 0.0284 | [6]; compound concentration: 3.13uM -0.0886 | [6]; compound concentration: 6.25uM -0.0483 | [6]; compound concentration: 12.5uM -0.117 | [6]; compound concentration: 25uM -0.177 | [6]; compound concentration: 50uM -0.175 | [6]; compound concentration: 100uM -0.0863 | [6]; compound concentration: 200uM -0.2 | [7]; compound concentration: 0.78uM -0.148 | [7]; compound concentration: 1.56uM -0.0805 | [7]; compound concentration: 3.13uM -0.0521 | [7]; compound concentration: 6.25uM -0.105 | [7]; compound concentration: 12.5uM -0.0644 | [7]; compound concentration: 25uM -0.126 | [7]; compound concentration: 50uM -0.193 | [7]; compound concentration: 100uM -0.134 | [7]; compound concentration: 200uM -0.343 | [8]; compound concentration: 0.78uM -0.009 | [8]; compound concentration: 1.56uM -0.013 | [8]; compound concentration: 3.13uM -0.0452 | [8]; compound concentration: 6.25uM -0.0162 | [8]; compound concentration: 12.5uM -0.088 | [8]; compound concentration: 25uM -0.093 | [8]; compound concentration: 50uM -0.0741 | [8]; compound concentration: 100uM -0.151 | [8]; compound concentration: 200uM -0.346 | [9]; compound concentration: 50uM -0.366 | [10]; compound concentration: 50uM -0.409 | [11]; compound concentration: 50uM -0.487 | [12]; compound concentration: 50uM -0.993 | [13]; compound concentration: 50uM -0.374 | [13]; compound concentration: 200uM -0.994 | [14]; compound concentration: 50uM -0.209 | [14]; compound concentration: 200uM -0.569 | [15]; compound concentration: 50uM -0.878 | [16]; compound concentration: 50uM -0.754 | [17]; compound concentration: 50uM -0.355 | [18]; compound concentration: 50uM -0.201 | [18]; compound concentration: 200uM -0.568 | [20]; compound concentration: 50uM -0.0604 | [20]; compound concentration: 200uM -0.635
active: [1]; compound concentration: 200uM -1.29 | [9]; compound concentration: 200uM -1.37 | [10]; compound concentration: 200uM -1.41 | [11]; compound concentration: 200uM -1.48 | [12]; compound concentration: 200uM -2.02 | [15]; compound concentration: 200uM -1.68 | [16]; compound concentration: 200uM -2.35 | [17]; compound concentration: 200uM -1.41 | [19]; compound concentration: 50uM -1.1 | [19]; compound concentration: 200uM -2.46

USP28 (UniProt Q96RU2)
Sequence of UniProt Q96RU2 (Q96RU2 whole entry): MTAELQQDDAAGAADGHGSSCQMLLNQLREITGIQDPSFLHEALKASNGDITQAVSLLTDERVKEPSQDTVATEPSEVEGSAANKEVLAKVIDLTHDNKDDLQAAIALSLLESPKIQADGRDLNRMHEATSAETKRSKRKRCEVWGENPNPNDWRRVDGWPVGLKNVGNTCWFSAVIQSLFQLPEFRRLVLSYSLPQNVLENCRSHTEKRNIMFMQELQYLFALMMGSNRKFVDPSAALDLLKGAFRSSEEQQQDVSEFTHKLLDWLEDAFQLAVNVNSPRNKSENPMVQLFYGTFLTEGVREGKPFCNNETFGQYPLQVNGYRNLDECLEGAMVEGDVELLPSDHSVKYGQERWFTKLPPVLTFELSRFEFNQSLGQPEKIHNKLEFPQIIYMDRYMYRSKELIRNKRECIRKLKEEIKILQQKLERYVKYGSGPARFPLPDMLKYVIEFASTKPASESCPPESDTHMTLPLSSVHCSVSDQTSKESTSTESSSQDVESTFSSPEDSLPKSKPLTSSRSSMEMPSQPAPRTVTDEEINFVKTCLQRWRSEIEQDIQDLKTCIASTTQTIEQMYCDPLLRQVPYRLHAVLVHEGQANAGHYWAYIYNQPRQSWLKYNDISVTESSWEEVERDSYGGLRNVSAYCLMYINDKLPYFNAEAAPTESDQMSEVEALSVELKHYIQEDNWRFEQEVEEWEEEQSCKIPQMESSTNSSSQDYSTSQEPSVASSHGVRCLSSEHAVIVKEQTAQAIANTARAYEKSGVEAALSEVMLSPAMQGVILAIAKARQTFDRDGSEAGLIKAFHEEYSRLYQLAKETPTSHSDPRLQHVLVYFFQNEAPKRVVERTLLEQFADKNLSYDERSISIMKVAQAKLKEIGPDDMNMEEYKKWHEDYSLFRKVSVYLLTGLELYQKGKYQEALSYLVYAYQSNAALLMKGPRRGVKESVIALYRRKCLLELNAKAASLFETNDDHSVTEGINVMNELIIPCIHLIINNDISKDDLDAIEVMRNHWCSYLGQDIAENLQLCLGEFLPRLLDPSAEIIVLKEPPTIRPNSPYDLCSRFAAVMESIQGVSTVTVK
inactive: [1]; compound concentration: 50uM -0.105 | [1]; compound concentration: 200uM -0.495 | [2]; compound concentration: 50uM -0.127 | [2]; compound concentration: 200uM -0.556 | [3]; compound concentration: 50uM -0.0823 | [3]; compound concentration: 200uM -0.643 | [4]; compound concentration: 50uM 0.00687 | [4]; compound concentration: 200uM -0.349 | [5]; compound concentration: 50uM 0.0277 | [5]; compound concentration: 200uM -0.467 | [6]; compound concentration: 0.78uM -0.115 | [6]; compound concentration: 1.56uM 0.0493 | [6]; compound concentration: 3.13uM -0.068 | [6]; compound concentration: 6.25uM -0.0775 | [6]; compound concentration: 12.5uM -0.136 | [6]; compound concentration: 25uM -0.188 | [6]; compound concentration: 50uM -0.185 | [6]; compound concentration: 100uM -0.427 | [6]; compound concentration: 200uM -0.751 | [7]; compound concentration: 0.78uM -0.289 | [7]; compound concentration: 1.56uM -0.168 | [7]; compound concentration: 3.13uM -0.114 | [7]; compound concentration: 6.25uM -0.181 | [7]; compound concentration: 12.5uM -0.122 | [7]; compound concentration: 25uM -0.154 | [7]; compound concentration: 50uM -0.239 | [7]; compound concentration: 100uM -0.221 | [7]; compound concentration: 200uM -0.426 | [8]; compound concentration: 0.78uM -0.0897 | [8]; compound concentration: 1.56uM -0.144
